# Bioassay records: PubChem, National Center for Advancing Translational Sciences (NCATS)
# This is one part of a sample in which hits are shown more often than they occur.
# IL-1B inflam inh – inflammasome signaling inhibition, IL-1 beta readout | AID 743279 | THP-1 LPS/ATP IL-1B secretion, AlphaLISA, 16 h; hits give low values | activity change, % at 57.5 µM | 360,000 tested, 4.7% active; in the data active = activity change below about -50%; inconclusive = mostly about -30% to -49%
#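 THP-1 cells pretreated 1 hr with compounds (up to 57.5 uM final), then stimulated with LPS (250 ng/mL final) plus ATP (1.25 mM final); secreted IL-1B measured by AlphaLISA after 16 hr, decreased signal indicating inhibition.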
# 12-LOX inh – inhibitors of human 12S-lipoxygenase ALOX12. P18054. purified 12hLO, xylenol orange hydroperoxide absorbance. Potency, µM (series often up to 108 µM), without a hit: at the highest dose activity change, negative = inhibition, most hits filed as inhibitors. 580,000 tested, 1.1% active. AID 1671190; note: potency is the fitted concentration of half-maximal effect
# Target sequence (P18054 whole entry, looked up): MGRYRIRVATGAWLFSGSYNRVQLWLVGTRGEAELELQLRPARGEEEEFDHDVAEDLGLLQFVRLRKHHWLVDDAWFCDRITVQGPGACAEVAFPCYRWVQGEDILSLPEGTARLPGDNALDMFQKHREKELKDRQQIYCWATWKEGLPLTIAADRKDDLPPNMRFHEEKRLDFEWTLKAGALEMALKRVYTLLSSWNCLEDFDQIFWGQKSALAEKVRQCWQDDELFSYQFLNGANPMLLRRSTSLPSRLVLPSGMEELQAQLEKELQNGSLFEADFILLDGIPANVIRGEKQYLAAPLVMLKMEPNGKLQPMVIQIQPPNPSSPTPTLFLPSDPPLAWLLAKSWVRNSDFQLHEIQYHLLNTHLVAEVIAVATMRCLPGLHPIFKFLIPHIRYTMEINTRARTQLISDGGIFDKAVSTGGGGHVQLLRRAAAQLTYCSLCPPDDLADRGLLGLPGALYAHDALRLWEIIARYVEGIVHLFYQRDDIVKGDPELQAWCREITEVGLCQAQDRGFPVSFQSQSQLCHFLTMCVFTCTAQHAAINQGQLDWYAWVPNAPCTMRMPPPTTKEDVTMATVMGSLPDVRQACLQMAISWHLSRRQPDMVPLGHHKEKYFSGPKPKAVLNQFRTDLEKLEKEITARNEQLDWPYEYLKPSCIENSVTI
#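 Purified human 12hLO at 150 nM in 25 mM Hepes, 0.01% Triton X-100, pH 7.0, preincubated 15 min at room temperature with compound. Reaction started with 40 uM arachidonic acid, 30 min at room temperature. Hydroperoxide measured by Fe-xylenol orange, 573/405 nm absorbance ratio.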
# DT40 TDP1 no CPT – qHTS for Inhibitors of human tyrosyl-DNA phosphodiesterase 1 (TDP1): qHTS in cells in absence of CPT; 420,000 tested, 15% active; DT40 Tdp1-/- hTDP1 cells, no CPT, ATP luminescence, 48 h; Potency, µM (titrated, usually from 46.2 µM), without a hit: top-dose activity change, negative = growth inhibition, most hits filed as inhibitors; note: potency is the fitted concentration of half-maximal effect; nearly all actives have a fitted effect of over 55% in size
#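 Chicken DT40 Tdp1-/- cells complemented with human TDP1, screened without camptothecin (DMSO vehicle only), 400 cells/well. Compounds pin-transferred, cells incubated at 37 °C for at least 48 hr. Growth read as ATP-dependent luminescence (CellTiter-Glo, 30 min at RT).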
# HT1080 IDH1KD tx – kills HT-1080 cells with IDH1 knockdown; HT-1080 IDH1 knockdown viability, ATP luminescence, 48 h; Potency, µM (doses to about 46.1 µM), inactives show at the highest dose activity, negative = toxicity, most hits filed as cytotoxic; 360,000 tested, 2% active; AID 686971;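 note: potency is the fitted concentration of half-maximal effect; 0% = DMSO wells and -100% = cell-free medium wells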
#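 Knockdown cells (IDH1KD HT-1080) received compounds 2 h after plating at 750 cells/well and were kept 48 h at 37 °C in 5% FBS RPMI. A CellTiter-Glo luminescence read gave % activity for curve fitting.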
# TDP1 cell CPT – growth inhibition of DT40 Tdp1-/-;hTDP1 cells with camptothecin (screen for TDP1 inhibitors); chicken DT40 Tdp1-/-;hTDP1 cells + 20 nM CPT, ATP luminescence, 48 h; Potency, µM (series often up to 46.2 µM), for the others: at the highest dose activity change, negative = growth inhibition, hits mostly inhibitors; 420,000 tested, 12% active; AID 686979; note: potency is the fitted concentration of half-maximal effect; nearly all actives have a fitted effect of over 55% in size
#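 Cell growth measured by CellTiter-Glo luminescence after a minimum 48 h, 37 C compound exposure with 20 nM CPT in Tdp1-knockout DT40 cells stably expressing hTDP1, seeded 400/well; qHTS titration format.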
# HT1080-NT tox – kills 2HG-producing HT-1080-NT fibrosarcoma cells; Potency, µM (doses to about 46.1 µM), without a hit: at the top dose activity, negative = less viability, actives largely listed as cytotoxic; 360,000 tested, 1.6% active; AID 686970; HT-1080-NT fibrosarcoma viability, CellTiter-Glo ATP luminescence, 48 h;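 note: NT is the 2HG producing partner of a matched IDH1 knockdown line; potency is the fitted concentration of half-maximal effect; 0% = DMSO-treated cells and -100% = media-only wells without cells; nearly all actives have a fitted effect of over 55% in size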
#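 Luminescent CellTiter-Glo readout after 48 hours of compound exposure at 37 degrees C defined viability of HT-1080-NT cells. Activity was normalized to DMSO wells and cell-free media wells; concentration-response curves were fitted and assigned curve classes.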
# * = called active by the depositor; ? = inconclusive; . = no result shown; [ ] = another dose, or the depositor's remark. Unless noted, calls come from the whole dose curve; as a rule, active = well fitted curve in the direction sought with a large enough effect; inconclusive = small, poorly fitted or top-dose-only effect, or another doubt; inactive = no such curve, though single readings can be large; an effect the other way counts as inactive or inconclusive. Unless noted, % is set by controls: 0 for no effect and ±100 for the full control effect.
SMILES,IL-1B inflam inh,12-LOX inh,DT40 TDP1 no CPT,HT1080 IDH1KD tx,TDP1 cell CPT,HT1080-NT tox
CCOC(=O)[C@]12CCC=C1N(Cc1ccc(Cl)cc1Cl)C(=O)[C@H](CC(=O)NCCC(C)C)C2,0,?,21µM*,?,?,?
COc1cccc(C(=O)Cn2c(N3CCCCC3)nc3c2c(=O)n(C)c(=O)n3C)c1,-8,-11%,18µM*,8%,?,-1%
CCCCCNC(=O)C(c1ccc(-c2ccccc2)cc1)n1c(=O)c(-c2cc3ccccc3[nH]2)nc2ccccc21 (configuration not stated),67,-28%,-22%,13%,-6%,5%
C[C@@H]1CN([C@@H](C)CO)C(=O)c2cc(-c3ccccc3F)cnc2O[C@H]1CN(C)Cc1cccc(F)c1,-22,0%,23µM*,-7%,?,-13%
O=C(Nc1ccc(Br)cc1)c1cccc2c1C(=O)N(C1CCCCC1)C2,3,4%,-2%,4%,-27%,6%
COc1ccccc1CN[C@H]1CC(C)(C)[C@@H]2C[C@@](C)(O)CC[C@]12CCC(=O)N1CCOCC1,.,-4%,.,.,.,.
C/C(=N\N=C(/C)c1cccc(N)c1)c1cccc(N)c1,-7,-5%,-15%,10%,-10%,13%
O=C(NCc1ccccc1)C1C(c2ccc3c(c2)OCO3)=Nc2ccccc2N1C(=O)c1ccccc1 (configuration not stated),-1,-5%,15µM*,-24%,23µM*,-18%
Cc1sc(NC(=S)NC(=O)C2CCCCC2)c(C(N)=O)c1C,17,?,-6%,-24%,-8%,-5%
CS(=O)(=O)N(Cc1cccnc1)C1CN(C(=O)c2[nH]nc3c2CCc2ccccc2-3)C1,.,44%,.,.,.,.
Cn1cc(CC(=O)N2CCCc3ncc(C(=O)N4CCCC[C@@H]4Cc4ccccc4)cc32)c2ccccc21,.,-39%,.,.,.,.
CC1CCC2(CC1)NC(=O)N(CC(=O)Nc1cccc(S(=O)(=O)N3CCCCC3)c1)C2=O (configuration not stated),-4,155%,23µM*,-22%,?,-13%
CCC(CO)NS(=O)(=O)c1ccc(Cl)c(Cl)c1 (configuration not stated),.,12%,.,.,.,.
COc1ccc(-c2nc(Cn3c(SCc4ccc(F)cc4)nc4ccncc43)c(C)o2)cc1OC,-20,11%[57.4 µM],21µM*,?,?,23µM*
COc1ccc(NC(=O)c2cc(C3CCCCN3C(=O)Cc3ccc(N(C)C)cc3)on2)c(C)c1 (configuration not stated),-5,6%,?,-2%,21µM*,-14%
COc1ccc(-c2cn3nc(N4CCCC(C(=O)Nc5ccccc5F)C4)sc3n2)cc1 (configuration not stated),.,0%,15µM*,.,21µM*,.
O=C(NCc1ccc(F)cc1)c1cnc(N2CCCCC2)c2ccccc12,.,-1%,?,.,?,.
CCC(CC)NC(=O)CSc1nc2cc(S(=O)(=O)N(C)C)ccc2o1,.,1%,.,.,.,.
Cc1c(-c2ccc(O)cc2)nn(-c2ccc(O)cc2)c1-c1ccc(OCCN2CCCCC2)cc1,.,20µM*,30µM*,.,19µM*,.
CN(C)CCCN(C(=O)c1ccco1)c1nc2c(F)cc(F)cc2s1,-25,-3%,21µM*,-18%,?,-29%
O=C(Cn1cnc2cc([N+](=O)[O-])ccc2c1=O)Nc1ccc(Br)cc1,-3,6%,-19%,0%,-24%,-6%
O=C(Cn1c(=O)[nH]c2ccccc2c1=O)N1CCN(Cc2ccc3c(c2)OCO3)CC1,7,2%,?,-2%,?,0%
COc1ccc(-c2cc(C(F)F)n3ncc(C(=O)N4CCN(C)CC4)c3n2)cc1,?,-13%[57.4 µM],-28%,0%,-28%,-2%
COc1ccc(S(=O)(=O)N2CCN(CC(=O)c3ccc(O)c(O)c3)CC2)cc1,21,?,?,-17%,?,0%
